This note sets out measurements from the supplement of paper PMC10849652.

About 7,900 targets were measured; listed, in parts, are those with a hit and a random draw of the rest. About 0.6% of all pairs of compound and target were hits. Unmarked numbers belong to inactive results.

Holding throughout (assay): log2 fold change, soluble protein after heating vs DMSO (PISA); higher = thermal stabilisation; K562 cells, 10 uM, 30 min; active = over 0.2 and 3.5 SD of the protein, either way, in both replicates (recomputed)
Compound in one assay: C1COCCN1CCN2C3=CC=CC=C3N=C2NC(=O)C4=CC(=CC=C4)[N+](=O)[O-] [IRAK-1-4 Inhibitor I]
The method, boiled down: (§1)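 K562 cells at 2×10^6 cells/mL were given 10 μM compound for 30 min. Aliquots then went through 3 min of heating across 48°C-58°C, were pooled, and were extracted in PBS with 0.5% NP-40 at 4°C, and the supernatant after 21,000xg for 90 min was quantified by TMTpro 16plex LC-MS/MS with channel sums equalised. Thermal stability relative to control samples, from duplicates, is given as log2 fold change.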

Compound in a further assay: C=CC(=O)N1CCC[C@@H](n2nc(-c3ccc(Oc4ccccc4)cc3)c3c(N)ncnc32)C1 [ibrutinib]
The method in brief: as §1

Compound in assay [1]: CC(=O)c1cnc2ccc(-c3cc(Cl)c(O)c(Cl)c3)nc2c1N[C@H]1CC[C@H](CN(C)C)CC1
The method in brief:
as §1

Compound in the next assay: CC(C)(C)Cn1c(N)nc2ccc(-c3[nH]c(C(C)(C)C)nc3-c3ccc(F)cc3)nc21 [ralimetinib]
The method, boiled down:
as §1

Compound in assay [2]: CC(C)(O)CC(=O)NCCn1ccc2ncnc(Nc3ccc(Oc4cccc(C(F)(F)F)c4)c(Cl)c3)c21
The method, boiled down: as §1

Compound in assay [3]: CC(C)C1=C2N=C(C=C(N2N=C1)NCC3=CC=CC=C3)NCCCCCCN
The method, boiled down:
as §1

Compound in assay [4]: CC(C)C[C@@H](C=O)NC(=O)[C@H](CC(C)C)NC(=O)[C@H](CC(C)C)NC(=O)OCc1ccccc1
The method in brief:
as §1

Compound in the next assay: CC(C)N(C[C@H]1O[C@@H](n2cnc3c(N)ncnc32)[C@H](O)[C@@H]1O)[C@H]1C[C@@H](CCc2nc3cc(C(C)(C)C)ccc3[nH]2)C1 [pinometostat]
The method in brief:
as §1

Compound in assay [5]: CC1=C(C(CC(=O)N1)C2=CC=C(C=C2)C(F)(F)F)C(=O)NC3=C(C=C4C(=C3)C=NN4)F
The method in brief: as §1

Compound in assay [6]: CC1=C(C2=C(C=C1)C(=O)C3=CC=CC=C3N2CCCN)C
The method in brief:
as §1

Compound in assay [7]: CC1=C(C=C(C=C1)NC(=O)C2=CC(=CC=C2)C(C)(C)C#N)NC3=CC4=C(C=C3)N=CN(C4=O)C
The method in brief: as §1

Compound in assay [8]: CC1=C(C=C(C=C1)NC(=O)C2=CC(=CC=C2)N(C)C)NC(=O)C3=CC=C(C=C3)O
The method in brief:
as §1

Compound in assay [9]: CC1=CC=C(C=C1)SC2=C3C=C(SC3=CN=C2)C(=O)N
The method in brief:
as §1

Compound in assay [10]: CC1=NC(=CC=C1)C2=C(N=C(N2)C(C)(C)C)C3=CC4=NC=CN=C4C=C3
The method in brief:
as §1

Compound in another assay: CCCCN(Cc1ccc(C(=O)NO)cc1)C(=O)Nc1ccccc1 [Nexturastat A]
The method in brief: as §1

Compound in a further assay: CCCS(=O)(=O)Nc1ccc(F)c(C(=O)c2c[nH]c3ncc(-c4ccc(Cl)cc4)cc23)c1F [vemurafenib]
The method, boiled down: as §1

Compound in assay [11]: CCCS(=O)(=O)Nc1ccc(F)c(C(=O)c2c[nH]c3ncc(Cl)cc23)c1F
The method, boiled down:
as §1

Compound in assay [12]: CCCc1cc(C)[nH]c(=O)c1CNC(=O)c1cc(-c2ccnc(N3CCN(C)CC3)c2)cc2c1cnn2C(C)C
The method, boiled down:
as §1

Compound in a further assay: CCN(CC)Cc1ccc2cc(COC(=O)Nc3ccc(C(=O)NO)cc3)ccc2c1 [givinostat]
The method in brief: as §1

Compound in another assay: CCN(CCCOc1ccc2c(Nc3cc(CC(=O)Nc4cccc(F)c4)[nH]n3)ncnc2c1)CCOP(=O)(O)O [barasertib]
The method, boiled down:
as §1

Sequence of UniProt Q9NV66 (Q9NV66 whole entry, looked up): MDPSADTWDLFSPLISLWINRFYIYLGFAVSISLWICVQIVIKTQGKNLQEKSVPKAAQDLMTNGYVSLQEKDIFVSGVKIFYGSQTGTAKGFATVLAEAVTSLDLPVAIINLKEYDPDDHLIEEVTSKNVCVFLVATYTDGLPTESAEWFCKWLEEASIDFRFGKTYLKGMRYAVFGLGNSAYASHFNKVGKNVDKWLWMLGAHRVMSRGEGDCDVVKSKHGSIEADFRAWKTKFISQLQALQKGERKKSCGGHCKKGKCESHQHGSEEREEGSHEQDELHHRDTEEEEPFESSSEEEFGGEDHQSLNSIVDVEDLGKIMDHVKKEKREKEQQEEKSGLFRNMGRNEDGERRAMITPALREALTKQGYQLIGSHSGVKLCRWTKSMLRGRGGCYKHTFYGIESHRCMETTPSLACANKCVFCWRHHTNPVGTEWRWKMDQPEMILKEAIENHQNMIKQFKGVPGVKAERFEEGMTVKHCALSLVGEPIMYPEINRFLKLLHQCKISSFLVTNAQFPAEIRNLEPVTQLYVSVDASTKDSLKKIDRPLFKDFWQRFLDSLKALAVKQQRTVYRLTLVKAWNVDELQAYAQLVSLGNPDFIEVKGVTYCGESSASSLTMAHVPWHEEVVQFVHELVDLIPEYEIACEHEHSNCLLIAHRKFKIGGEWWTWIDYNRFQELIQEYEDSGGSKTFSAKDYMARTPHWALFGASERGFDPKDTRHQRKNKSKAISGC
Sequence of UniProt O95155 (O95155 whole entry, looked up): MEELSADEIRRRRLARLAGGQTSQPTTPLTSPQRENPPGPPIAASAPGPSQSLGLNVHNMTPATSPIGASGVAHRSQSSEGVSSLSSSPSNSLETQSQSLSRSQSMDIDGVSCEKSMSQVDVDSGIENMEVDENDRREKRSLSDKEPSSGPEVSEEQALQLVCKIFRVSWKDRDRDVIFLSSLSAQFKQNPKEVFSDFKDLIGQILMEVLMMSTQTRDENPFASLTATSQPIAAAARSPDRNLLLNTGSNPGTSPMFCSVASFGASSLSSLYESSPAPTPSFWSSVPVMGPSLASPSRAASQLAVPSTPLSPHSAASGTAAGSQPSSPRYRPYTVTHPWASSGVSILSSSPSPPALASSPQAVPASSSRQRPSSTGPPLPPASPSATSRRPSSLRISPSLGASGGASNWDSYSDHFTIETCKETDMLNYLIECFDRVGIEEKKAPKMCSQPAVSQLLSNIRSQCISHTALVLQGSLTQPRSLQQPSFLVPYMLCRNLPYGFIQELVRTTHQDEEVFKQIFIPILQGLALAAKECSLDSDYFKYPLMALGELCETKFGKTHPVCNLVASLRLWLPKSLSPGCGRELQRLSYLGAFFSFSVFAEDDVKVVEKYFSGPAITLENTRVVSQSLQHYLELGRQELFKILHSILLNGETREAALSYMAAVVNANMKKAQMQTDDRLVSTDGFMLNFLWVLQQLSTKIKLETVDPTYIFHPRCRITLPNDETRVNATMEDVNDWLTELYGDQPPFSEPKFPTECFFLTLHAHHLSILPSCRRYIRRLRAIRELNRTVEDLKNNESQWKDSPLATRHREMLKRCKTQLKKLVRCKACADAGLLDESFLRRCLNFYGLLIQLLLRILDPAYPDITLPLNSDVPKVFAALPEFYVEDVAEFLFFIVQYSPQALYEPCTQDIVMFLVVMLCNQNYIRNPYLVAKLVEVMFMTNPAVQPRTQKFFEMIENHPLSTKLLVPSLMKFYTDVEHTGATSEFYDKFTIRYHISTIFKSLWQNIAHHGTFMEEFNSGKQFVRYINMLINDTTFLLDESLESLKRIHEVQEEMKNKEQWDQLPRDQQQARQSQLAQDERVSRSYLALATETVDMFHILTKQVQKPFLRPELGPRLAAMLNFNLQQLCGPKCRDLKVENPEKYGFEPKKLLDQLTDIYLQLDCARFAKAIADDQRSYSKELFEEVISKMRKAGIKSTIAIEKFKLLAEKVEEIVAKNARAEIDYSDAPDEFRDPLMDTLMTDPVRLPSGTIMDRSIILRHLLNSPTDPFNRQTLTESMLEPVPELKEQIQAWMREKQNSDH
Sequence of UniProt Q15642 (Q15642 whole entry, looked up): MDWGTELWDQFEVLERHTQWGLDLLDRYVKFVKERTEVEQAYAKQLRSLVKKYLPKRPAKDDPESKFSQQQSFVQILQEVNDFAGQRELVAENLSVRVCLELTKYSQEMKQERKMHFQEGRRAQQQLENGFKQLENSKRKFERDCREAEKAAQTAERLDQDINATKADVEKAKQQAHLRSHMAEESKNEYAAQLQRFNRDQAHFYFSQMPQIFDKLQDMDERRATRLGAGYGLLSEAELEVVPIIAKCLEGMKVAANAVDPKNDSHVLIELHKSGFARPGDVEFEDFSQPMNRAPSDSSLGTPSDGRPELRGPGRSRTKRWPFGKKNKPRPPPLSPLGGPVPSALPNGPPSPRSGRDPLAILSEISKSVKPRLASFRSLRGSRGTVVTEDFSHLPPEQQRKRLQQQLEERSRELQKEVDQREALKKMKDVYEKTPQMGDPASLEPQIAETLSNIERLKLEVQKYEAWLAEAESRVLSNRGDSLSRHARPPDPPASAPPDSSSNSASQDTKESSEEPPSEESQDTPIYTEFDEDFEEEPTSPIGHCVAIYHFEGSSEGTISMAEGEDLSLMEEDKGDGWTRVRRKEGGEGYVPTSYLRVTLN
Sequence of UniProt O14787 (O14787 whole entry, looked up): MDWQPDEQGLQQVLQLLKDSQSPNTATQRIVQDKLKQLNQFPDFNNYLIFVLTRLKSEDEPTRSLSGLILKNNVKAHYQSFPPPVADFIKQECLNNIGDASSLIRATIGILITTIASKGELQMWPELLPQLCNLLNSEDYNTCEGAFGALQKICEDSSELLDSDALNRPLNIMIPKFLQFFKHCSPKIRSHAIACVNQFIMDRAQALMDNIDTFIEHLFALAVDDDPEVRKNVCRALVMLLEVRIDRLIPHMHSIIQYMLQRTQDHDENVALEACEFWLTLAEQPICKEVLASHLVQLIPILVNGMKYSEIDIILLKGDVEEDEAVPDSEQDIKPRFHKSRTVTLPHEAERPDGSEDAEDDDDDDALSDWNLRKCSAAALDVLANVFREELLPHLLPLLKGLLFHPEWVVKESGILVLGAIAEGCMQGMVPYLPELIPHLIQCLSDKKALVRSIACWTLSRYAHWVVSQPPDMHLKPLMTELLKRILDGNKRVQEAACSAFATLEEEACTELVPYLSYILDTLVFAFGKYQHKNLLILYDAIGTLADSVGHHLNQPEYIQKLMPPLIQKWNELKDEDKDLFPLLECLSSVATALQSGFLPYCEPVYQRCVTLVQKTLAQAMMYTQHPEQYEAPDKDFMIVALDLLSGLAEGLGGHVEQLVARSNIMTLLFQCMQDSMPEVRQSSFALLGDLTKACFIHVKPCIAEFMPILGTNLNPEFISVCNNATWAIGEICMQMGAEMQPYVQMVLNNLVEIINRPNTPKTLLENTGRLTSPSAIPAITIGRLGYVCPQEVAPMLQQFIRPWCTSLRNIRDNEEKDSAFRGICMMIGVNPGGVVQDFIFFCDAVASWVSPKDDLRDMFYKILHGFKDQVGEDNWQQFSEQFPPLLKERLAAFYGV
Sequence of UniProt Q01081 (Q01081 whole entry, looked up): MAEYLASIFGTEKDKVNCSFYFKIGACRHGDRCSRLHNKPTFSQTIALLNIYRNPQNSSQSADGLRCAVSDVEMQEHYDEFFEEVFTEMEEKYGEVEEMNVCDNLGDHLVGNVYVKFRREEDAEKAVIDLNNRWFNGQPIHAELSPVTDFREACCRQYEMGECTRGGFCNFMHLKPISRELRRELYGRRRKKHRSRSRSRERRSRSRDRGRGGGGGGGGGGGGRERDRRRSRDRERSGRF
Sequence of UniProt Q8IZ69 (Q8IZ69 whole entry, looked up): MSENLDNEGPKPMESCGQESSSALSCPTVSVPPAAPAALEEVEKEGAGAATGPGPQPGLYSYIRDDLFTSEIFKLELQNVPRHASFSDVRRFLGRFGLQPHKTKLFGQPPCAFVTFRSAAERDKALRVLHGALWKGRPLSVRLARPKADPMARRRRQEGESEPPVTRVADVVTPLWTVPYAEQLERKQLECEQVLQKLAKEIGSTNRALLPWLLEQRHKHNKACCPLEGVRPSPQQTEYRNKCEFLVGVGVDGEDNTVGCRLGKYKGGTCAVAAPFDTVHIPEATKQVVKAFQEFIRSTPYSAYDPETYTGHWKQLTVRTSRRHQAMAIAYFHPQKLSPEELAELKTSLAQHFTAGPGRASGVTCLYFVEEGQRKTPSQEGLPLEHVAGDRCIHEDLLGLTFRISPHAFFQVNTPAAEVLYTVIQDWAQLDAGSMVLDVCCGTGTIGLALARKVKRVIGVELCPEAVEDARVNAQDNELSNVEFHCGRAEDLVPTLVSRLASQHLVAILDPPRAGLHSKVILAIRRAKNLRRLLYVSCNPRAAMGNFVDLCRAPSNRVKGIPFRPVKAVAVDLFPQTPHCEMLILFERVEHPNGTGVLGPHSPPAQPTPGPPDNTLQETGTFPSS
Sequence of UniProt O00220 (O00220 whole entry, looked up): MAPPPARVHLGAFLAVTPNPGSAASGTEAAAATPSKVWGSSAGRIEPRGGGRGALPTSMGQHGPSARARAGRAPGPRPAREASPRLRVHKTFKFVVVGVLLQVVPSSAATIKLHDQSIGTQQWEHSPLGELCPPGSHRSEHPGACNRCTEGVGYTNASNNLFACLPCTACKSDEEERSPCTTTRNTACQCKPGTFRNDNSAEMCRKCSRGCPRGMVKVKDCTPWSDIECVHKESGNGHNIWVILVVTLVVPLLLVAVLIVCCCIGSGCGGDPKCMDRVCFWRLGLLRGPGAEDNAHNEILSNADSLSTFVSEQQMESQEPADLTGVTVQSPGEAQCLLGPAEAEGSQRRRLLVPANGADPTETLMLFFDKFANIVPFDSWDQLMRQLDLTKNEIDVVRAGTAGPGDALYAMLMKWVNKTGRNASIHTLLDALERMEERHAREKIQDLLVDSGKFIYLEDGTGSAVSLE

Regarding U2AF1 isoform 2 (UniProt Q01081), the log2 fold change is -0.133 in the assay with IRAK-1-4 Inhibitor I; 0.073 with ibrutinib; -0.519 (active) in assay [1]; 0 with ralimetinib; 0.042 in assay [2]; -0.083 in [3]. For the same target, the log2 fold change was 0.022 in assay [4]; -0.04 in the assay with pinometostat; -0.062 in assay [5]; 0.169 in assay [6]; -0.011 in assay [7]; -0.078 in assay [8]. Besides, the log2 fold change in assay [9] was -0.01; in assay [10], 0.091; with Nexturastat A, 0.011; in the assay with vemurafenib it was 0.074; in assay [11], 0.071; in assay [12], -0.009. Further, the figures for the log2 fold change in the assay with givinostat and in the assay with barasertib were 0.022 and 0.009, respectively.
TRMT2A (UniProt Q8IZ69): the log2 fold change with IRAK-1-4 Inhibitor I is -0.028; with ibrutinib, 0.005; in assay [1], -0.098; in the assay with ralimetinib, 0.039; in [2], 0.013; in assay [3], -0.146. The log2 fold change in assay [4] was 0.034; with pinometostat, 0.085; in assay [5] it was 0.018; in assay [6], -0.142; in assay [7] it was 0.083; in assay [8] it was -0.02. The log2 fold change in assay [9] was -0.009; in [10] it was 0.005; in the assay with Nexturastat A, 0.013; in the assay with vemurafenib it was 0.022; in assay [11], -0.032; in assay [12], 0.085. Moreover, the log2 fold change is -0.123 with givinostat and -0.003 with barasertib.
Take TYW1 (UniProt Q9NV66): the log2 fold change in the assay with IRAK-1-4 Inhibitor I is -0.031; with ibrutinib it was -0.043; in [1], -0.096; in the assay with ralimetinib, 0.044; in [2], 0; in assay [3], 0.03. Also, the log2 fold change is -0.056 in [4]; 0.005 with pinometostat; -0.074 in [5]; 0.051 in assay [6]; 0.027 in assay [7]; -0.017 in assay [8]. In addition, the log2 fold change in assay [9] was 0.023; in [10], 0.074; in the assay with Nexturastat A, -0.08; in the assay with vemurafenib, 0.025; in [11], 0.084; in [12], 0.069. Further, the results for the log2 fold change with givinostat and in the assay with barasertib were -0.025 and 0.045, respectively.
TRIP10 (UniProt Q15642): the log2 fold change with IRAK-1-4 Inhibitor I is 0.007; with ibrutinib, 0.002; in assay [1] it was 0.009; with ralimetinib it was 0.001; in assay [2], 0; in assay [3], -0.022. The log2 fold change was 0.007 in [4]; -0.007 with pinometostat; -0.009 in assay [5]; -0.02 in [6]; 0.003 in assay [7]; -0.026 in assay [8]. Moreover, the log2 fold change is -0.009 in [9]; -0.045 in [10]; 0.139 with Nexturastat A; 0.08 with vemurafenib; 0.026 in assay [11]; -0.012 in assay [12]. The log2 fold change was -0.058 in the assay with givinostat and 0.015 with barasertib.
UBE4B isoform 4 (UniProt O95155): the log2 fold change is 0.008 in the assay with IRAK-1-4 Inhibitor I; -0.031 in the assay with ibrutinib; 0.006 in [1]; 0.057 with ralimetinib; -0.117 in assay [2]; -0.041 in assay [3]. In addition, the log2 fold change was 0.047 in assay [4]; 0 with pinometostat; 0.004 in [5]; -0.005 in [6]; 0.007 in assay [7]; -0.012 in assay [8]. Also, the log2 fold change was 0.001 in assay [9]; 0.014 in assay [10]; -0.017 with Nexturastat A; 0.024 with vemurafenib; 0.045 in assay [11]; -0.008 in assay [12]. Also, the log2 fold change in the assay with givinostat is 0.008; with barasertib it was 0.042.
On to TNFRSF10A (UniProt O00220), for which the log2 fold change with IRAK-1-4 Inhibitor I is 0.002; in the assay with ibrutinib it was 0.034; in assay [1], -0.064; with ralimetinib it was -0.072; in [2], -0.073; in assay [3], 0.043. Also, the log2 fold change was 0.078 in assay [4]; -0.002 in the assay with pinometostat; -0.003 in [5]; 0.021 in assay [6]; 0.006 in assay [7]; 0.035 in assay [8]. Also, the log2 fold change is 0.016 in [9]; -0.015 in [10]; 0.089 with Nexturastat A; -0.073 with vemurafenib; -0.044 in [11]; 0.004 in assay [12]. The log2 fold change is -0.042 with givinostat and 0.016 in the assay with barasertib.
As to TNPO2 (UniProt O14787), the log2 fold change in the assay with IRAK-1-4 Inhibitor I is -0.088; with ibrutinib, -0.023; in assay [1], -0.051; in the assay with ralimetinib, 0.027; in [2] it was -0.138; in assay [3], -0.339 (active). The log2 fold change in assay [4] was -0.042; with pinometostat it was 0.012; in assay [5] it was 0.023; in [6], -0.171; in assay [7] it was 0.052; in assay [8], -0.01. Also, the log2 fold change is 0.073 in [9]; 0.015 in assay [10]; 0.021 with Nexturastat A; 0.061 with vemurafenib; 0.11 in assay [11]; 0.007 in assay [12]. In addition, the figures for the log2 fold change in the assay with givinostat and in the assay with barasertib were 0.083 and 0.054, respectively.
